From PubChem BioAssay
MEKK2wt PB1 HTS: raises or lowers MEK5 binding to wildtype human MEKK2 PB1 domain. Q9Y2U5. bead flow cytometry, Alexa488-MEK5 binding to MEKK2 WT; actives lie on both sides. binding response (% of control), % at 10 µM. actives 1.1% (n = 290,000); in the data active = binding response below about 67% or above about 130%; inconclusive = no clear call, values can overlap the other calls; inactive = in between
MEKK2 mut-MEK5: signal of MEK5 binding to mutant human MEKK2 PB1 domain | bead flow cytometry, Alexa488-MEK5 binding to MEKK2 mutant | percent response, % at 10 µM | actives 0.35% (n = 290,000); in the data active = percent response above about 24%, passing the limit was not always enough
UBC13 inh: blocks human UBC13 polyubiquitin chain formation. P61088. TR-FRET. inhibition, % at 20 µM. actives 0.47% (n = 330,000). AID 485273; in the data active = inhibition above about 45%, passing the limit was not always enough; inconclusive = no clear call, values can overlap the other calls
Target sequence (P61088 whole entry, looked up): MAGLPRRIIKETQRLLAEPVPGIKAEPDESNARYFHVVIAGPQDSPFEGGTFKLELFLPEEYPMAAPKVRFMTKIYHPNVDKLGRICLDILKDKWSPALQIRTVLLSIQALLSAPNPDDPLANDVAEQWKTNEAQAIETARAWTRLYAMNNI
MEKK3 PB1 HTS: raises or lowers MEK5 binding to the human MEKK3 PB1 domain | actives 1.4% (n = 290,000) | AID 1529 | binding response (% of control), % at 10 µM | bead-based flow cytometry, Alexa488-MEK5 binding to MEKK3; actives lie on both sides; 0 = blocked by unlabeled MEK5, 100 = vehicle;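 active = binding response more than 3 SD above or below the average of its plate-row segment, actives on both sides; inconclusive = wells at one plate position flagged as instrument error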;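 note: Alexa488 bead fluorescence after subtracting the streptavidin-only scavenger bead signal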
MEKK2wt confirm: raises or lowers MEK5 binding to wildtype human MEKK2, retest; shares compounds with MEKK3 PB1 HTS; bead flow cytometry, Alexa488-MEK5 binding to MEKK2 WT; actives lie on both sides; binding response (% of control), % at 10 µM; actives 2.4% (n = 5,900); AID 1892; in the data active = binding response below about 16% or above about 210%; inactive = in between
MEKK2mut confirm: signal of MEK5 binding to mutant human MEKK2, retest; shares compounds with MEKK3 PB1 HTS; bead flow cytometry, Alexa488-MEK5 binding to MEKK2 mutant; percent response, % at 10 µM; actives 2% (n = 5,900); in the data active = percent response mostly above about 71%, no sharp cut-off; inactive = mostly below about 38%;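 note: higher means compound restores mutant binding toward wildtype level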
MEKK3 confirm: MEKK3-MEK5 PB1 inhibition, single concentration confirmation; bead flow cytometry, Alexa488-MEK5 binding to MEKK3; active compounds read low; actives 1.8% (n = 5,900); shares compounds with MEKK3 PB1 HTS; binding response (% of control), % at 10 µM;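 active = binding response below 72% of control, or above a set upper limit, though filed actives all read lower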;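 note: 100% = DMSO only wells and 0% = binding blocked by excess unlabeled MEK5; lower values mean stronger disruption of MEK5 binding to MEKK3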
Casp3 counter: counter-screen for UBC13 inhibitors: human caspase-3 inhibition; actives 4% (n = 1,400); AID 488856; shares compounds with UBC13 inh; Recombinant caspase-3, Caspase-Glo 3/7 luminescence, 60 min; inhibition, % at 20 µM;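 active = mean inhibition across replicates above about 26%, limit read from the data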;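 note: plate controls were DMSO with caspase-3 for no effect and DMSO wells lacking enzyme for full effect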
Target sequence (P42574 whole entry, looked up): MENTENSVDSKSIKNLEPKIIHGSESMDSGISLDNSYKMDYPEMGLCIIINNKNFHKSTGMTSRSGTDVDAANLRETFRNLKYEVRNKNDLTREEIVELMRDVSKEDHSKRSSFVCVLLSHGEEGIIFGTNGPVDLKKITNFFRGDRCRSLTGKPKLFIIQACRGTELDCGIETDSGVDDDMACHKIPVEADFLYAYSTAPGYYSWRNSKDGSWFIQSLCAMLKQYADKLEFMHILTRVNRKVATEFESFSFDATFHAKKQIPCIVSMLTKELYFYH
UBC13 conf: human UBC13 polyubiquitin inhibition, confirmed; shares compounds with UBC13 inh; UBC13 polyubiquitination, TR-FRET, biochemical; inhibition, % at 10 µM; actives 68% (n = 1,400); AID 488859; in the data active = inhibition above about 45%; inconclusive = no clear call, values can overlap the other calls
Starred values were filed as active, the others as inactive; ? = inconclusive; . = no result given; [ ] = dose if it differs, or a comment. Shown are actives, neighbours in structure and some others; about 2.3% of the full set was active somewhere.

SMILES | MEKK2wt PB1 HTS | MEKK2 mut-MEK5 | UBC13 inh | MEKK3 PB1 HTS | Casp3 counter | UBC13 conf | others
COc1ccc(/C=C/C(=O)N2CCN(c3ccccn3)CC2)cc1OC | 104.0 | 3.0 | 4.5 | 106.0 | . | .
C#CCOCCOCCOCCNc1nc(N2CCN(C(=O)CCCCCCCCCCNC(=O)Cn3cc(CCCCCN)nn3)CC2)nc(N2CCN(C(=O)CCCCCCCCCCNC(=O)[C@@H](CCSC)n3cc(CCO)nn3)CC2)n1 | . | . | 118.8* | . | -2.2 | 124.7*
CC(C)N1CCc2c(sc(NC(=O)c3ccc(S(=O)(=O)N4CCc5ccccc54)cc3)c2C(N)=O)C1 | 196.0* | 56.0* | 50.4* | 107.0 | 0.2 | 40.7 | MEKK2wt confirm=164.0;MEKK2mut confirm=27.0;MEKK3 confirm=99.0
O=C(CSc1nc(NS(=O)(=O)c2ccccc2)cc(=O)[nH]1)Nc1ccc(Cl)cc1 | 71.0 | 1.0 | . | 78.0 | . | .
O=[N+]([O-])c1ccc(S(=O)(=O)N(CCCN2CCOCC2)Cc2cccs2)cc1 | 103.0 | 7.0 | 3.9 | 104.0 | . | .
O=C(CCc1nnc2ccc(N3CCCC3)nn12)Nc1ccc(F)c(F)c1 | 104.0 | 10.0 | 49.9* | 104.0 | -3.4 | ?
O=C(CSc1nnc(-c2cccnc2)s1)Nc1cccc(C(=O)O)c1 | 111.0 | 0.0 | 9.7 | 158.0* | . | . | MEKK2wt confirm=98.0;MEKK2mut confirm=-4.0;MEKK3 confirm=98.0
Fc1ccc2[nH]c3c(N4CCc5ccccc5C4)ncnc3c2c1 | 108.0 | 2.0 | -4.6 | 104.0 | . | .
Cc1ccc(Cc2c(C)nc3nc(SCC(=O)NCCCN4CCCCCC4)nn3c2C)cc1 | 234.0* | 37.0* | 103.1* | 103.0 | 7.6 | 101.1*
COCc1nnc(NC(=O)C2CC(=O)N(CCc3ccc(F)cc3)C2)s1 (centres undefined) | 90.0 | -6.0 | -2.4 | 99.0 | . | .
C#CCOCCOCCOCCNc1nc(N2CCN(C(=O)[C@H](CCCCN)n3cc([C@@H](N)[C@H](C)CC)nn3)CC2)nc(N2CCN(C(=O)[C@H](CCC(=O)O)n3cc([C@@H](N)CCCCN)nn3)CC2)n1 | . | . | 101.4* | . | -2.4 | 109.3*
CCN1/C(=C2\SC(=S)N(Cc3ccccc3)C2=O)Sc2ccccc21 | 103.0 | 8.0 | -21.0 | 103.0 | . | .
COc1cc(OC)cc(C(=O)Nc2ccc3c(c2)COC3=O)c1 | 113.0 | 9.0 | 4.6 | 121.0 | . | .
Cc1ccc2[nH]c(=O)c(CN(CC3CCCO3)C(=S)NCc3ccco3)cc2c1 (centres undefined) | 105.0 | 1.0 | 4.4 | 101.0 | . | .
COc1ccc(C)cc1NC(=O)C1CCCN1S(=O)(=O)c1ccccc1F (centres undefined) | . | . | 3.4 | . | . | .
CCCNC(=O)COC(=O)c1cccnc1Nc1ccccc1F | 98.0 | -1.0 | 1.1 | 100.0 | . | .
Cc1cc(SCC(=O)c2cccs2)n2nc(C)c(-c3ccccc3)c2n1 | 95.0 | -2.0 | -7.3 | 114.0 | . | .
Cc1cccc(CC(=O)NCCn2c(C)cc3ccccc32)c1 | 63.0*[inhibitor] | 0.0 | -4.4 | 79.0*[inhibitor] | . | . | MEKK2wt confirm=105.0;MEKK2mut confirm=-1.0;MEKK3 confirm=100.0
O=C(Cn1nc(-c2nn(CC(=O)c3ccccc3)c3[n+]2CCCCC3)[n+]2c1CCCCC2)c1ccccc1 | 110.0 | 6.0 | 78.1* | 99.0 | 1.8 | 13.2
CCN1CCN(C(=S)NC(=O)c2cccc(Br)c2)CC1 | . | . | 0.0 | . | . | .
COc1cc(CC(NC(C)=O)C(=O)NC2CCN(S(=O)(=O)c3ccc(NC(C)=O)cc3)CC2)cc(OC)c1 (centres undefined) | 99.0 | 0.0 | -4.4 | 99.0 | . | .
C/C(=N\NC(=O)CO/N=C(\C)c1cccs1)c1ccc(N)cc1 | 100.0 | 8.0 | -8.6 | 94.0 | . | .
C#CCOCCOCCOCCNc1nc(N2CCN(C(=O)[C@H]([C@@H](C)CC)n3cc(CCCN=C(N)N)nn3)CC2)nc(N2CCN(C(=O)[C@H]([C@@H](C)CC)n3cc(CCCN=C(N)N)nn3)CC2)n1 | 164.0* | 18.0 | 24.7 | 110.0 | . | . | MEKK2wt confirm=175.0;MEKK2mut confirm=40.0;MEKK3 confirm=102.0
OC(COC(c1ccccc1)c1ccccc1)CN1CCc2ccccc2C1 (centres undefined) | 102.0 | 6.0 | 12.4 | 103.0 | . | .
O=C(C1CCCC1)N1CCN(S(=O)(=O)c2cccc(Cl)c2Cl)CC1 | 111.0 | 6.0 | 8.3 | 107.0 | . | .
SMILES | MEKK2wt PB1 HTS | MEKK2 mut-MEK5 | UBC13 inh | MEKK3 PB1 HTS | Casp3 counter | UBC13 conf | others
Nc1ncc([N+](=O)[O-])cc1S(=O)(=O)c1ccccc1 | . | . | 53.5* | . | 2.5 | 48.7*
O=S(=O)(Nn1c(O)c(C=C2N=c3ccccc3=N2)sc1=S)c1ccccc1 | 86.0 | -4.0 | -25.1 | 100.0 | . | .
CN(CC(=O)Nc1ccc(F)c(F)c1F)C(=O)c1ccc2c(c1)OCCO2 | . | . | -4.4 | . | . | .
COCCNC(=O)CN(C(=O)CCC(=O)Nc1ccccn1)c1ccccc1F | 86.0 | -1.0 | -1.9 | 70.0*[inhibitor] | . | . | MEKK2wt confirm=103.0;MEKK2mut confirm=4.0;MEKK3 confirm=100.0
COc1cccc(-c2nn(C)c3sc(C(=O)NCCCN(C)Cc4ccccc4)cc23)c1 | 147.0* | 22.0 | 53.3* | 106.0 | -3.0 | 58.8* | MEKK2wt confirm=146.0;MEKK2mut confirm=46.0;MEKK3 confirm=105.0
COc1ccccc1NC(=O)c1c(N=Cc2cccc([N+](=O)[O-])c2)cnn1C | 104.0 | 11.0 | 77.3* | 107.0 | -2.0 | 85.5*
C#CCOCCOCCOCCNc1nc(N2CCN(C(=O)CCCCCCCCCCNC(=O)Cn3cc(C[C@@H](C)O)nn3)CC2)nc(N2CCN(C(=O)CCCCCCCCCCNC(=O)[C@@H](CCC(=O)O)n3cc(CCCCCN)nn3)CC2)n1 | . | . | 66.3* | . | -5.1 | 50.9*
C#CCOCCOCCOCCNc1nc(N2CCN(C(=O)CCCCCCCCCCNC(=O)[C@@H](CCC(=O)O)n3cc(CCCCCN)nn3)CC2)nc(N2CCN(C(=O)CCCCCCCCCCNC(=O)[C@H]([C@@H](C)CC)n3cc(CCCCCN)nn3)CC2)n1 | . | . | 113.6* | . | -1.8 | 104.1*
